Compound activity as filed in PubChem BioAssay.
Compounds with a hit are over-represented: about 2.1% of the library has one in this group of screens.
PvdQ inh = P. aeruginosa PvdQ acylase inhibition | inhibition, % at 10 µM | purified PvdQ acylase, fluorescence plate reader | AID 488965 | 340,000 compounds, 0.063% hits; in the data active = inhibition above about 30%, passing the limit was not always enough; inconclusive = no clear call, values can overlap the other calls
ARNT-TACC3 inh = disruptors of human ARNT/TACC3 interaction. AlphaScreen His-ARNT PAS-B/GST-TACC3 binding, luminescence; TACC3 fragment carries E629A point mutation. inhibition, % at 9.99 µM. 390,000 compounds, 0.66% hits;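 active = mean inhibition of replicates at least 50% and at least half of replicates each reaching 50%; inconclusive = half or more replicates reach 50% but mean below 50%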
Ecoli rRNA inh = inhibits bacterial ribosomal RNA function over humanized ribosomes. E. coli WT GFP vs humanized-ribosome RFP mutants, fluorescence, 24 h; hits give low values; DMSO median 0, no signal -100. GFP signal change (wild-type ribosome), % (no concentration beside the values). 350,000 compounds, 1.6% hits;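 active = significant combined selectivity score with lowered wild-type GFP, culture density cut under 30%, mutant RFP and density less affected; inactive = any of these conditions unmet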
ERAP1 inh = inhibitors of human ERAP1 aminopeptidase | AID 652197 | Q9NZ08 | recombinant ERAP1, Leu-AMC fluorescence, 60 min | inhibition, % at 10.7 µM | 340,000 compounds, 0.15% hits;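 active = mean replicate inhibition of at least 30%, or all replicates individually reaching that 30% level; inactive = mean below 30% and not every replicate reaching it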
Target sequence (Q9NZ08 whole entry, looked up): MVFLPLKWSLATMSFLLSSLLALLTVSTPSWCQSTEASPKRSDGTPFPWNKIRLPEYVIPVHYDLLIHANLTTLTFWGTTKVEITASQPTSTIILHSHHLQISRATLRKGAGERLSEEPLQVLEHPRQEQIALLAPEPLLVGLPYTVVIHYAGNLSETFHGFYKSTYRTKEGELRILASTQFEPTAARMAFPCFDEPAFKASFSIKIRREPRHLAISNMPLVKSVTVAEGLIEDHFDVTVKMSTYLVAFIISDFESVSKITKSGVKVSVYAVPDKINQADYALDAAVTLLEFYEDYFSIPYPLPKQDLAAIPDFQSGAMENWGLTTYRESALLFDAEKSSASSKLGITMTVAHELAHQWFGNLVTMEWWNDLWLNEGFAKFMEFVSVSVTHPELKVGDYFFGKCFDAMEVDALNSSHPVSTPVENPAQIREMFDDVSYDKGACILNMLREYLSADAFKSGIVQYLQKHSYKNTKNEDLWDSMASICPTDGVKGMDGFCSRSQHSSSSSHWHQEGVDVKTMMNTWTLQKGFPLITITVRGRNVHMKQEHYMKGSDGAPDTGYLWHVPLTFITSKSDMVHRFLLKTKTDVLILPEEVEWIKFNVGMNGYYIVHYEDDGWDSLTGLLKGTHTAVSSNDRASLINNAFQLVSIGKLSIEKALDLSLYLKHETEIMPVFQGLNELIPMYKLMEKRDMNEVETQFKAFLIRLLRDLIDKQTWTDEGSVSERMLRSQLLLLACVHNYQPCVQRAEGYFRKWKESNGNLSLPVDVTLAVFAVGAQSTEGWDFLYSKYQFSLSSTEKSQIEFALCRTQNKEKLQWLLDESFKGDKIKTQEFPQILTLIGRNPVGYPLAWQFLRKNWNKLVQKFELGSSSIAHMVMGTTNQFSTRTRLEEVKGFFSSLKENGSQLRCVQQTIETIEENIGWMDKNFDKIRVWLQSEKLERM
CFTR F508del cor = correctors of CFTR F508del function in bronchial epithelial cells; 350,000 compounds, 0.36% hits; CFBE cells, YFP halide quenching; stimulated with forskolin plus potentiator P3; % fluorescence drop versus neutral controls; activity (quench increase), % at 7.58 µM; AID 720511;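 active = mean added fluorescence quench of at least 8% versus neutral control, with both replicates also reaching 8%; inconclusive = only one of the mean or replicate conditions met; inactive = mean below 8% and not both replicates reaching 8%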;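 note: cells transiently co-express mutant CFTR-F508del with the halide-sensitive YFP; corrector assay measuring rescue of mutant channel to the surface after 24 h compound exposure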
AID977621 = growth inhibition of wild-type GFP E. coli, dose response, H69 mutant RFP, cherry-pick. shares compounds with Ecoli rRNA inh. 1,900 tested, under 10 active. E. coli wild-type GFP strain growth, fluorescence, 24 h. activity change, negative = inhibition at 50 µM. AID 977621;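 active = Wild-type ribosome reporter drop at least double the humanized mutant ribosome reporter drop, growth loss under a set limit; inconclusive = no clear call, values can overlap the other calls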;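 note: wild-type GFP and H69 mutant RFP strains grown together 50/50 in each well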
AID977628 = growth of wild-type and h24-humanized E. coli strains – h24 mutant RFP vs wild-type GFP, cherry-pick, dose response; activity change, negative = inhibition at 50 µM; E. coli WT GFP strain growth, fluorescence, 24 h; AID 977628; 1,900 tested, under 10 active; shares compounds with Ecoli rRNA inh;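 active = compound lowering the normal-ribosome reporter at least twice as much as the humanized-ribosome reporter, growth loss under a set limit; inconclusive = no clear call, values can overlap the other calls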;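 note: wild-type GFP and h24 humanized RFP strains co-cultured 1 to 1 per well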
A number is an active result; i = inactive; ? = inconclusive; nt = no result given.

SMILES	PvdQ inh	ARNT-TACC3 inh	Ecoli rRNA inh	ERAP1 inh	CFTR F508del cor	AID977621	AID977628
Cn1cc(/C=N/NC(=O)c2ccccc2O)c2ccccc21	i	i	i	i	i	nt	nt
COc1cccc(NC(=O)CSc2nc3c(sc4ccccc43)c(=O)n2CCN(C)C)c1	i	i	-22	i	i	?	i
COc1ccc(Cc2c(-c3cccc(Cl)c3)nc3ccc(Cl)cn23)c(C)c1	nt	nt	-19	i	i	?	i
C[C@@H]1CN([C@@H](C)CO)C(=O)c2cc(NC(=O)Nc3cccc4ccccc34)ccc2O[C@@H](C)CCCCO[C@H]1CN(C)C(=O)CCCN(C)C	nt	i	i	i	i	nt	?
Oc1cc(-c2ccc(N3CCCCC3)nc2)cc2cccnc12	i	i	nt	nt	nt	nt	nt
O=C(NCc1ccccc1)[C@@H]1N[C@@H]2c3cccc(=O)n3C[C@@H]2[C@H]1CO	nt	i	i	i	nt	nt	nt
O=C(CSc1nnc(COc2ccc(Cl)cc2)o1)Nc1nccs1	nt	nt	i	i	i	nt	nt
C[C@H]1CN([C@@H](C)CO)C(=O)c2cc(NS(=O)(=O)c3cn(C)cn3)ccc2O[C@@H]1CN(C)Cc1ccc(Oc2ccccc2)cc1	nt	i	i	i	i	nt	nt
O=C(COC(=O)/C=C/c1cccc(Br)c1)NC1CCCCC1	i	i	i	i	i	nt	nt
CN(N=Nc1ccc([N+](=O)[O-])cc1)c1ccccc1	i	i	i	i	i	nt	nt
CCC(=O)N1CC2(CN(Cc3ccc(Cl)cc3)C2)c2c(n(C)c3cc(OC)ccc23)[C@@H]1CO	nt	nt	i	i	i	nt	nt
C[C@@H]1CCCCO[C@H](CN(C)C(=O)CCCN(C)C)[C@@H](C)CN([C@@H](C)CO)C(=O)c2cc(NC(=O)Nc3cccc4ccccc34)ccc2O1	nt	i	-38.9	i	i	i	?
CC1CCC(C(C)C)C(OCC(O)CN2CCCC(C)C2)C1 (stereo not given)	i	i	-22	i	i	i	?
COc1ccc(OC)c(N(CC(=O)Nc2ccccc2F)S(=O)(=O)c2ccccc2)c1	i	i	-24	i	i	i	nt
CC(CCC(=O)O)C1CC[C@@]2(C)C3C(=O)CC4C(C)(C)C(O)CC[C@]4(C)C3C(=O)C[C@]12C (stereo not given in full)	i	i	-21.5	i	i	i	nt
O=C(NCc1nc2ccccc2[nH]1)c1ccc(S(=O)(=O)N2CCCC2)cc1	i	i	-29	i	i	i	nt
O=C(CSc1ccccc1)NCCCc1ccccc1	i	i	-23	i	i	i	?
COc1ccc(-c2ccc3ccccc3n2)cc1OC	i	i	-34	i	i	nt	?
COc1ccc(C2CC(=O)CCN2S(=O)(=O)c2ccc(C)cc2)cc1 (stereo not given)	i	i	-21.8	i	i	i	?
CCN(CC)CC(=O)Nc1sc2c(c1C(=O)c1ccccc1OC)CCC2	i	i	-22	i	i	i	i
O=C(NCc1ccccc1)C1C(=O)Nc2ccccc2C(=O)N1c1ccc2c(c1)OCCO2 (stereo not given)	nt	nt	-17.3	nt	i	i	i
Cc1ccc(-c2nc3ccc(Cl)cn3c2Cc2ccccc2C(F)(F)F)cc1	nt	nt	i	i	i	nt	nt
C[C@@H]1CN([C@@H](C)CO)C(=O)c2cc(NC(=O)Cn3cnnn3)ccc2O[C@@H]1CN(C)C(=O)Nc1ccc2c(c1)OCO2	nt	i	i	i	i	nt	nt
O=C(Cc1ccc(Br)cc1)Nc1cccc(-c2cn3c(n2)SCC3)c1	i	i	-21	i	i	i	i
C#CC(C)(C)NC(=O)c1ccc(-c2ccccc2F)cc1	i	i	-23	i	i	i	i
SMILES	PvdQ inh	ARNT-TACC3 inh	Ecoli rRNA inh	ERAP1 inh	CFTR F508del cor	AID977621	AID977628
C/C=C/c1ccc2c(c1)O[C@H](CN(C)S(=O)(=O)c1ccc(C)cc1)[C@H](C)CN([C@H](C)CO)S2(=O)=O	nt	i	i	i	i	nt	nt
O=C(COC(=O)c1cncc(Br)c1)Nc1nnc(-c2ccccc2)o1	i	i	i	i	i	nt	nt
Cc1ccc2[nH]c(C(=O)N/N=C/c3ccccc3C(=O)O)c(-c3ccccc3)c2c1	i	i	i	i	i	nt	nt
O=C(NCc1ccccc1)C1C(=O)Nc2ccccc2C(=O)N1Cc1ccccc1 (stereo not given)	nt	nt	i	i	i	nt	nt
C[C@H](CO)N1C[C@H](C)[C@H](CN(C)C(=O)Nc2ccccc2)Oc2ccc(NC(=O)NC3CCCCC3)cc2C1=O	nt	i	i	i	i	nt	nt
O=C(C[n+]1cc(-c2ccc(F)cc2)n2c1CCC2)c1cccs1	i	i	-16	nt	i	i	i
CS(=O)(=O)N1CC2CCCN2c2ccc(C(F)(F)F)cc21 (stereo not given)	i	nt	-33	i	i	i	i
CNC(=O)C[C@@H]1CC[C@@H]2[C@H](COc3ccc(NC(=O)C4CCCCC4)cc3C(=O)N2C)O1	nt	i	i	i	i	nt	nt
COc1ccc2c3c([nH]c2c1)[C@H](CO)N(C(=O)C1CCOCC1)CC31CCN(Cc2cccc(F)c2)CC1	nt	nt	i	nt	nt	nt	nt
CN1CCN(C(=O)C[C@@H]2CC[C@H]3[C@@H](COC[C@H](O)CN3Cc3ccc4c(c3)OCO4)O2)CC1	nt	i	i	i	i	nt	nt
Cc1cccc(NC(=O)CNC(=O)c2ccc3c(c2)OCO3)n1	i	i	i	i	i	nt	nt
O=C(NC1CCCC(C(F)(F)F)C1)c1ccc([N+](=O)[O-])o1 (stereo not given)	i	i	-24	i	i	nt	?
COc1cccc(-c2ccc(C3[C@H]4CNC[C@@H]3N4C(=O)Nc3ccccc3F)cc2)c1 (stereo not given in full)	nt	nt	i	nt	i	nt	nt
O=c1[nH]c2cc([N+](=O)[O-])ccc2c2ccccc12	i	i	-13	i	i	i	?
COc1ccccc1NC(=O)N[C@H]1C=C[C@H](CC(=O)N2CCC(Cc3ccccc3)CC2)O[C@@H]1CO	nt	i	i	i	i	nt	nt
Cc1cccc(-c2noc(-c3ccccc3C(=O)NCc3ccco3)n2)c1	i	i	-33	i	i	i	i
CCN(CC)CCC(c1ccc(OC)cc1)c1c(O)cc(OC)cc1OC (stereo not given)	i	i	i	nt	i	nt	nt
C[C@H](CO)N1C[C@H](C)[C@@H](CN(C)Cc2ccc(C(=O)O)cc2)OCc2ccccc2-c2ccccc2C1=O	nt	nt	i	nt	nt	nt	nt
O=C1CCCCn2cc(nn2)COC[C@H](c2ccccc2)N1	nt	nt	i	nt	nt	nt	nt
O=C(Cc1ccccc1)Nc1ccc(-c2nnc(-c3ccco3)o2)cc1	i	i	nt	nt	nt	nt	nt
CC(=O)Cc1cc(O)c2ccccc2c1OC(=O)c1ccc(Br)cc1	i	i	-14	i	i	i	i
CN1C(=O)/C(=C/c2ccccc2OCc2cccc(F)c2)N(C)C1=S	i	i	nt	nt	nt	nt	nt
Nc1ccccc1N=Nc1ccccc1N	i	i	i	i	i	nt	nt
Fc1ccc(-c2nc3ccc(Cl)cn3c2Cc2cccc(Cl)c2)cc1	nt	nt	-21	i	i	i	i
COc1ccc2ccccc2c1/C=N\NC(=O)c1cccnc1	nt	nt	i	i	i	nt	nt
C[C@@H]1CN([C@@H](C)CO)C(=O)c2cc(/C=C/c3ccccc3)cnc2O[C@H]1CN(C)C(=O)Cc1cccnc1	nt	i	i	i	i	nt	nt
O=C(c1ccc(-n2cccn2)cc1)N1CCc2ccccc2C1	i	i	-27	nt	i	i	?
Cc1cc(Br)cn2c(Cc3cccc(Cl)c3)c(-c3ccco3)nc12	nt	nt	-21	nt	i	i	i
COc1ccc(NS(=O)(=O)c2cccc3ccccc23)cc1	i	i	-39	i	i	i	nt
CN(CCOc1ccccc1)S(=O)(=O)c1ccccc1C#N	i	i	-22.1	i	i	i	i
